Experimental data reported in PubChem BioAssay (NCATS).
Records with an inconclusive call do not appear. Activity calls are given as the source filed them. Calls come from the whole dose curve; as a rule, active = well fitted curve in the direction sought with a large enough effect; inconclusive = small, poorly fitted or top-dose-only effect, or another doubt; inactive = no such curve, though single readings can be large; an effect the other way counts as inactive or inconclusive.

Biological target: Pyruvate kinase (Leishmania mexicana) (UniProt Q27686)
Assay: qHTS Validation Assay for Inhibitors of Leishmania Mexicana Pyruvate Kinase (AID 945)
Settings: purified L. mexicana pyruvate kinase, enzyme activity, E451W mutant enzyme; series mostly up to 57.5 µM
Outline: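 Compounds are tested as eight-point concentration series. Reactions contain 0.2 nM LmPYK E451W, 0.5 mM PEP, 0.1 mM ADP, 7 mM MgCl2 and 50 mM KCl at pH 7.2, run 1 h at room temperature, then read by PKLight luminescence.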

Sequence of Pyruvate kinase (Leishmania mexicana) (Q27686 2-499 E452W): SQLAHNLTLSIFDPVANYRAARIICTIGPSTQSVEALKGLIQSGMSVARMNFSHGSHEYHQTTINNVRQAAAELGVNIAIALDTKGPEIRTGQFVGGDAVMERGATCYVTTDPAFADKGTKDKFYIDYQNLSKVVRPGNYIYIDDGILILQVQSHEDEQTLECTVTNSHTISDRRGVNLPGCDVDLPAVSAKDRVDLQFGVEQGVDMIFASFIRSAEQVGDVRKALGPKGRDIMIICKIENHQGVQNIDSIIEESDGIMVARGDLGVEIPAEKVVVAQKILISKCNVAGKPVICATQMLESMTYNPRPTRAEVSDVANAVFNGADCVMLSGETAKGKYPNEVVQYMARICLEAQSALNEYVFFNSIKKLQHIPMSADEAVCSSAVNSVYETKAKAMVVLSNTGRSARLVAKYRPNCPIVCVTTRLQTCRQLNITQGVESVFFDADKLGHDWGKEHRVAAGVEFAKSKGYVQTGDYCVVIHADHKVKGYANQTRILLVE

SMILES	outcome
c1ccc(CCCN2CCN(CCOC(c3ccccc3)c3ccccc3)CC2)cc1	inactive
Cn1cnc(CCN)c1	inactive
C[C@@H]1O[C@H](C[N+](C)(C)C)C[C@H]1O	inactive
O=C(O)CC[N+](=O)[O-]	inactive
CCCN1CCO[C@@H]2c3cc(O)ccc3OC[C@H]21	inactive
CCCN(CCC)[C@@H]1CCc2ccc(O)cc2C1	inactive
NCCc1c[nH]c2ccccc12	inactive
NC(N)=NOCCC(N)C(=O)O (stereo not given)	inactive
C[C@]12N[C@H](Cc3ccccc31)c1ccccc12	inactive
CC1=NN=C(c2ccc(N)cc2)c2cc3c(cc2C1)OCO3	inactive
C#CCOC(=O)C1=CCCN(C)C1	inactive
O=C1CCCN1CC#CCN1CCCC1	inactive
Cc1nc(-c2ccc(-c3ccc(C(=O)N4CCc5cc6c(cc54)C4(CCN(C)CC4)CO6)cc3)c(C)c2)no1	inactive
O=C(O)Cc1cnc[nH]1	inactive
NCc1cc(=O)[nH]o1	inactive
CCCN1CCC[C@H](c2cccc(O)c2)C1	inactive

SMILES	outcome
CC(C)Oc1cccnc1N(C)C1CCN(Cc2ccccc2)CC1	inactive
CN[C@@H]1C[C@@H](c2ccc(Cl)c(Cl)c2)c2ccccc21	inactive
S=C(NC1CCCCC1)N1CCC(c2cnc[nH]2)CC1	inactive
CNCCc1ccc(O)c(O)c1	inactive
COc1ccc2c(c[n+](C)c3c4cc5c(cc4ccc23)OCO5)c1OC	inactive
NCCc1c[nH]c2ccc(O)cc12	inactive
Clc1cnc(Oc2ccc(Oc3ncc(Cl)cc3Cl)cc2)c(Cl)c1	inactive
CC(=O)NCCc1c[nH]c2ccccc12	inactive
Cc1nccc2c1[nH]c1ccccc12	inactive
NC(=NCCC[C@H](N)C(=O)O)N[N+](=O)[O-]	inactive
CC[C@@]1(O)C(=O)OCc2c1cc1n(c2=O)Cc2cc3ccccc3nc2-1	inactive
Cc1c(C(=O)c2cccc3ccccc23)c2cccc3c2n1[C@H](CN1CCOCC1)CO3	inactive
CNCCc1c[nH]c2ccc(O)cc12	inactive
CCCCc1ccc(C(=O)O)nc1	inactive
c1ccc2sc(C3(N4CCCCC4)CCCCC3)cc2c1	inactive

System: not listed separately
Assay: MultiTox-Fluor Cytotoxicity Assay - LYMP1-001 - Dead Cells (AID 946)
Settings: LYMP1-001 lymphoblastoid cells, dead-cell protease fluorescence; series mostly up to 92.2 µM
Outline: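 Cytotoxicity as increased dead-cell protease fluorescence (bis-AAF-R110, 485/520 nm), read 60 min after MultiTox-Fluor reagent. Human lymphoblastoid line exposed 16 h; Hill-fitted AC50, with DMSO as 0% and 15 uM tetraoctylammonium bromide as 100%.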

SMILES	outcome
C=CC(=O)NCNC(=O)C=C	inactive
O=C(O)COc1ccccc1	inactive
OCCCBr	inactive
CCCCCCCCc1ccc(O)cc1	inactive
